In PubChem BioAssay (Tox21):
Results filed as inconclusive are left out. Calls of active or inactive are those of the source. Unless noted, calls come from the whole dose curve; as a rule, active = well fitted curve in the direction sought with a large enough effect in the repeat runs; inconclusive = weak or mixed curves; inactive = no such curve, though single readings can be large; an effect the other way counts as inactive or inconclusive.

Key:
[1] = qHTS assay to identify small molecule agonists of the vitamin D receptor (VDR) signaling pathway - cell viability counter screen (AID 743224); note: series mostly up to about 63 µM; nearly all actives have a fitted effect of over 50% in size
Procedure, shortened: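 CellTiter-Glo viability readout on VDR-bla cells, measured after 16 h of compound treatment at 37C in the same wells.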

[2] = qHTS assay to identify small molecule antagonists of the vitamin D receptor (VDR) signaling pathway - cell viability counter screen (AID 743225); note: nearly all actives have a fitted effect of over 50% in size
Procedure, shortened: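 Cytotoxicity counter screen read by CellTiter-Glo luminescence (30 min, room temperature) in the same wells as the VDR-bla antagonist readout. HEK 293T VDR-UAS-bla cells had 16 h at 37C with compound and 3 nM (final) 1-alpha,25-dihydroxyvitamin D3, then 2 h with FRET substrate.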

[3] = qHTS assay to identify small molecule agonists of the NFkB signaling pathway - cell viability counter screen (AID 1159515; calls by dose curve; note: series mostly up to about 61 µM; nearly all actives have a fitted effect of over 55% in size)
Procedure, shortened: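 Tox21 library compounds were tested for cytotoxicity against NFkB-bla ME-180 cells during a 5 hr exposure at 37 C. CellTiter-Glo luminescence served as the viability read-out.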

[4] = qHTS assay to identify small molecule agonists of the endoplasmic reticulum stress response signaling pathway (AID 1159516; active = well fitted activation curve with a large enough effect in the signal ratio in the repeat runs, not every such curve was filed as active; the % refers to the signal ratio)
Procedure, shortened: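 Fluorescence at 460 and 530 nm (405 nm excitation) reports beta-lactamase from an ER stress response element in HeLa cells treated 5 hr at 37 C.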

[5] = qHTS assay to identify small molecule agonists of the endoplasmic reticulum stress response signaling pathway - cell viability counter screen (AID 1159517; calls by dose curve; note: series mostly up to about 61 µM; nearly all actives have a fitted effect of over 50% in size)
Procedure, shortened: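 In parallel with the ESRE reporter read, cytotoxicity was scored by CellTiter-Glo luminescence (30 min, room temperature) on HeLa ESRE-bla cells dosed for 5 hr.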

[6] = qHTS assay to identify small molecule antagonists of the retinoid-related orphan receptor gamma (ROR-gamma) signaling pathway - cell viability counter screen (AID 1159520); note: nearly all actives have a fitted effect of over 50% in size
Procedure, shortened: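 Tet-on ROR gamma CHO cells were given compounds for 2 hr, then doxycycline hyclate at 1 uM final, and incubated 16 hr at 37 C. Viability was measured as ATP content by CellTiter-Glo luminescence.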

[7] = target: Nuclear receptor ROR-gamma (Homo sapiens) (UniProt P51449); assay: qHTS assay to identify small molecule antagonists of the retinoid-related orphan receptor gamma (ROR-gamma) signaling pathway (AID 1159521)
Procedure, shortened: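 Antagonist read-out: drop in luminescence (ONE-Glo) from an RORE-LUC reporter in CHO cells with doxycycline-inducible ROR-gamma; 2 hr compound pretreatment, 1 uM doxycycline, 16 hr incubation at 37 C.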

[8] = qHTS assay to identify small molecule agonists of the AP-1 signaling pathway - cell viability counter screen (AID 1159525; calls by dose curve; note: nearly all actives have a fitted effect of over 55% in size)
Procedure, shortened: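 Same-well cytotoxicity counter screen of the Tox21 10K library in ME-180 cells. The readout is ATP-dependent luminescence after 5 h compound treatment. Data are normalised to DMSO and tetra n-octyl ammonium bromide controls.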

[9] = qHTS assay to identify small molecule agonists of the AP-1 signaling pathway (AID 1159526; calls by dose curve)
[10] = qHTS assay to identify small molecule agonists of the RXR signaling pathway - cell viability counter screen (AID 1159529)
Procedure, shortened: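 CellTiter-Glo luminescence gave viability in the wells also read for beta-lactamase. Cells (RXR-alpha-UAS-bla HEK 293T, 2% charcoal-stripped FBS medium) had 5 hr plating, then 16 hr compound exposure at 37 C; tetraoctyl ammonium bromide served as positive control.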

[11] = qHTS assay to identify small molecule antagonists of the retinoid acid receptor (RAR) signaling pathway - cell viability counter screen (AID 1159551); note: nearly all actives have a fitted effect of over 35% in size
Procedure, shortened: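 In this counter screen, the RARE-luciferase line C3RL4 was exposed for 6 h at 37 C and 5% CO2 to compounds with retinol at 1 uM final. Cellular ATP, read by luminescence, served as the viability measure.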

[12] = qHTS assay to identify small molecule antagonists of the retinoic acid receptor (RAR) signaling pathway (AID 1159552; note: nearly all actives have a fitted effect of over 50% in size)
Procedure, shortened: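 Luminescent RARE reporter read-out in C3RL4 cells: 6 hr co-treatment at 37 C of test compounds with retinol at 1 uM final. Cells plated overnight beforehand; luciferase reagent incubated 30 min at room temperature before reading.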

[13] = qHTS assay to identify small molecule agonists of the retinoic acid receptor (RAR) signaling pathway (AID 1159553); note: potency is the fitted concentration of half-maximal effect
Procedure, shortened: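 In this cell-based screen, 1,000 C3RL4 cells per well were cultured overnight, dosed with test chemicals in DMSO for 6 hr, and assessed for RARE luciferase luminescence.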

[14] = target: Retinoic acid receptor RXR-alpha (Homo sapiens) (UniProt P19793); assay: qHTS assay to identify small molecule agonists of the RXR signaling pathway (AID 1159527; calls by dose curve; note: nearly all actives have a fitted effect of over 35% in size)
Retinoic acid receptor RXR-alpha (Homo sapiens), sequence (P19793 whole entry, looked up): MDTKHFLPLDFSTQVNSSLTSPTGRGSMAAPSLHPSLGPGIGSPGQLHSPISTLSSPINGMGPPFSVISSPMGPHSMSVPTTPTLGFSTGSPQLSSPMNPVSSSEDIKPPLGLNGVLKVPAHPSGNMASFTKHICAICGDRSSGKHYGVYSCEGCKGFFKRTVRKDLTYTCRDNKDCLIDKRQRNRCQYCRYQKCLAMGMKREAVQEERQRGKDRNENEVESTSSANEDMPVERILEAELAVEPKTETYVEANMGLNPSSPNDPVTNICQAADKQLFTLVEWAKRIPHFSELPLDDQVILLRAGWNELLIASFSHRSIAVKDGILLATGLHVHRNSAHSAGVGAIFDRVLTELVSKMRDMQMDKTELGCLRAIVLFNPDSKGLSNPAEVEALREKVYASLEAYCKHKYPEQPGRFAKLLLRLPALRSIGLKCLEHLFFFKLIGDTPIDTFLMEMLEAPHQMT
Procedure, shortened: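 Agonist-mode beta-lactamase reporter assay: HEK 293T RXR-alpha-UAS-bla cells treated 16 hr at 37 C with compounds, 9-cis retinoic acid as positive control. LiveBLAzer FRET substrate, 405 nm excitation, 460/530 nm emission.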

Measured: Potency

C1=COCCC1
not listed: [14]
inactive: all other assays above

O=c1[nH]nc(-c2ccc([N+](=O)[O-])o2)o1
not listed: [11] | [13] | [14]
inactive: all other assays above

O=C(Cl)c1ccc(F)c(Cl)c1
not listed: [10] | [12] | [13] | [14]
inactive: all other assays above

CC(C)(C)c1ccc(CCC=O)cc1
not listed: [2] | [6] | [14]
inactive: all other assays above

c1ccc(CN(Cc2ccccc2)Cc2ccccc2)cc1
inactive: [2] | [3] | [4] | [5] | [7] | [8] | [9] | [12]

CC1(C)[C@@H]2CC[C@]3(C2)[C@@H]1C(=O)CCC3(C)C
not listed: [9]
inactive: all other assays above

Cc1c(-c2cccnc2)c2ccccc2n1CCCCC(=O)O
active: [13] 43.3 µM
not listed: [14]
inactive: all other assays above

CC(C(=O)O)c1ccc(/C=C2\CCCCC2=O)cc1 (stereo unspecified)
active: [13] 15 µM
not listed: [6] | [14]
inactive: all other assays above

O=C(OCCCCCOC(=O)c1ccccc1)c1ccccc1
not listed: [1] | [13] | [14]
inactive: all other assays above

CCCCCCCCC(=O)OCC(C)OC(=O)CCCCCCCC (stereo unspecified)
not listed: [2] | [6] | [14]
inactive: all other assays above

CC/C=C/CCO
not listed: [2] | [7] | [12] | [13] | [14]
inactive: all other assays above

Nc1ncnc2c1ncn2[C@@H]1O[C@H](CO)[C@@H](O)[C@H]1O
not listed: [14]
inactive: all other assays above

CC[C@H](NC(C)C)[C@H](O)c1ccc(O)c2[nH]c(=O)ccc12
not listed: [13] | [14]
inactive: all other assays above

c1ccc(CCNc2nc(-c3ccccc3)cs2)cc1
active: [13] 2.11 µM
not listed: [9]
inactive: all other assays above

Cc1c(Nc2ncccc2C(=O)O)cccc1C(F)(F)F
not listed: [10] | [13] | [14]
inactive: all other assays above

CC(C)(C)N
not listed: [14]
inactive: all other assays above

Nc1ccc(F)cc1F
not listed: [1] | [12] | [13] | [14]
inactive: all other assays above

CCC1=C(C)CN(C(=O)NCCc2ccc(S(=O)(=O)NC(=O)NC3CCC(C)CC3)cc2)C1=O (stereo unspecified)
not listed: [7] | [11] | [14]
inactive: all other assays above

Cc1cc(C)c(C)c(O)c1
not listed: [2] | [6] | [9] | [11]
inactive: all other assays above

OCCCO
not listed: [2] | [13] | [14]
inactive: all other assays above

COc1ccc(C(=O)c2ccc(C)cc2)c(O)c1
not listed: [6] | [12] | [13] | [14]
inactive: all other assays above

CCCCCCCCCCCCN1CCOCC1
not listed: [11] | [12] | [13] | [14]
inactive: all other assays above
